# According to PubChem BioAssay (NCI):
# This is part of a sample that, as a whole, favours compounds with a hit. Of some 83,000 tested, about 20% had one in any assay.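 48-hour exposure, single concentration, 96-well plates; percent growth endpoint where 0 means no net growth. Active: below 10.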 Unmarked numbers belong to inactive results. Active and inactive are the calls of the source.
# Columns and labels:
# Test in all cases: NCI-60 one-dose screen, 48 h (100 = growth as untreated, 0 = no growth, -100 = all killed)
# Conditions in all cases: 10 µM unless noted
# SK-MEL-2 melanoma = system: SK-MEL-2 melanoma
# EKVX NSCLC = system: EKVX NSCLC
# SN12C renal = system: SN12C renal
# UO-31 renal = system: UO-31 renal
# TK-10 renal = system: TK-10 renal
# A498 renal = system: A498 renal
# CCRF-CEM leukemia = system: CCRF-CEM leukemia
# MOLT-4 leukemia = system: MOLT-4 leukemia
# SR leukemia = system: SR leukemia
# ACHN renal = system: ACHN renal
SMILES,growth (SK-MEL-2 melanoma),growth (EKVX NSCLC),growth (SN12C renal),growth (UO-31 renal),growth (TK-10 renal),growth (A498 renal),growth (CCRF-CEM leukemia),growth (MOLT-4 leukemia),growth (SR leukemia),growth (ACHN renal)
O=C(O)COc1ccc2c(=O)c3sc4c(=O)c5ccccc5c(=O)c4c3c(=O)c2c1,25.5%,78.9%,-11.6% (active),43.5%,74.8%,-86.9% (active),56.8%,45.1%,26.6%,–
O=C1Nc2ccc(Cl)cc2/C1=N/c1nc(-c2ccc(F)cc2)cs1,39.9%,44.5%,54.8%,50.4%,59.2%,33.3%,11.1%,–,1.96% (active),48.5%
N#Cc1ccc(N2Cc3cc(Cl)ccc3OC3=C2C(=O)N(Cc2ccc(F)cc2)C3=O)cc1,-46.5% (active),37.4%,-24.9% (active),-85.7% (active),-79.4% (active),120%,-20% (active),-34.5% (active),-33.5% (active),–
O=c1[nH]c2ccccc2cc1-c1nc2ccc(Cl)cc2[nH]1,18.7%,22.6%,48.4%,45.7%,37.5%,48.3%,13.7%,-19.7% (active),8.43% (active),–
O=C(/C(=C/c1ccc([N+](=O)[O-])cc1)SCc1ccc(Cl)cc1)c1ccc(F)cc1,81.3%,59.7%,45.9%,45.8%,94.7%,70.5%,4.66% (active),7.69% (active),0.569% (active),–
O=C1NCc2ccc3c(-c4cccc(Cl)c4)c[nH]c3c21,38.6%,28.7%,36.8%,44.8%,46.2%,24.7%,17.4%,18.1%,20.4%,–
COc1cc(-c2nn(-c3ccc(Br)cc3)cc2CO)ccc1O,100%,92.5%,97.1%,59.9%,110%,77.2%,54.9%,–,65.4%,100%
O=c1nc(-c2ccccc2)c2cc(-c3ccc(N4CCCC4)nc3)ccc2[nH]1,37.5%,71.1%,–,63.6%,88.5%,46.6%,54.5%,44%,–,82.6%
COCCOCCOCc1n(Cc2ccc3ccccc3n2)c2ccccc2[n+]1Cc1ccc2ccccc2n1,-8.51% (active),71.6%,11.4%,67.3%,37.6%,78.1%,31.6%,26.3%,9.58% (active),–
CNS(=O)(=O)c1cccc(-c2ccc3c4c(n(C)c(=O)c3c2)-c2ccccc2C4=O)c1,113%,51.7%,19.5%,35.4%,85.5%,72.1%,6.13% (active),-1.83% (active),3.35% (active),–
CCOC(=O)C1CCN(S(=O)(=O)/N=C2/NC(=O)NC2=C(Cl)Cl)CC1,-23.4% (active),67.4%,-35.1% (active),8.22% (active),33.1%,23.9%,-53.4% (active),-20.8% (active),-11.4% (active),–
O=CN1N=C(c2ccc3c(c2)OCO3)CC1c1cccc(Nc2ccnc3cc(C(F)(F)F)ccc23)c1 (stereo not drawn),76.1%,75.2%,88.9%,63.7%,76.9%,72.5%,66.5%,53.4%,29.9%,–
COC(=O)/C=C1\SC(=Nc2cccc(Cl)c2)N(CCc2c[nH]c3ccccc23)C1=O,40.6%,71.9%,44.5%,58.5%,73.4%,61.5%,5.03% (active),-17.6% (active),-7.91% (active),–
S=C(Nc1ccc(Cl)cc1)c1ccccn1,92.1%,87.9%,99.3%,71.5%,110%,69.2%,99.4%,–,102%,99%
COc1cc(/C=C/CO)cc(OC)c1O[C@@H]1O[C@H](CO)[C@@H](O)[C@H](O)[C@H]1O,108%,95%,–,97.1%,98.7%,77.2%,96.2%,94.8%,95.2%,109%
O=C(CN1N=C(c2ccc(F)cc2)CCC1=O)Nc1nccs1,101%,98.3%,–,87.6%,-95.6% (active),84.1%,94%,97.5%,92.8%,–
O=C1NN(c2ccccc2)C(c2ccc3c(c2)OCO3)N2CCC[C@@H]12 (stereo partly drawn),89.8%,102%,–,85.4%,92.2%,97.5%,108%,102%,92.1%,101%
C=C1C(=O)O[C@H]2[C@H]1CC/C(COC(=O)/C=C/c1cccnc1)=C\CC[C@@]1(C)O[C@@H]21,75.2%,43.4%,–,24.9%,25.1%,92.4%,-7.32% (active),8.45% (active),6.38% (active),-11.4% (active)
CCC[S@](=O)c1ccc2nc(NC(=O)OC)[nH]c2c1,99.2%,95.3%,–,96.8%,91.7%,95.1%,96.2%,79.6%,75.3%,103%
C=C(C)[C@@H]1CC[C@]2(C(=O)OCCOCCOCC[P+](c3ccccc3)(c3ccccc3)c3ccccc3)CC[C@]3(C)[C@H](CC[C@@H]4[C@@]5(C)CC[C@H](OC(=O)C(Cl)Cl)C(C)(C)[C@@H]5CC[C@]43C)[C@@H]12,-45.4% (active),-15.2% (active),–,-45.1% (active),15.7%,-28.3% (active),4.25% (active),-8.02% (active),-32% (active),-79.2% (active)
O=c1c2ccccc2oc2ccc(OCCCCCN3CCCCCC3)cc12,99.4%,90.4%,–,68.1%,72.2%,82.7%,82.5%,46.7%,–,103%
COc1ccc(NC(=O)Nc2ccc(Nc3nc(C)cc(Nc4ccc(C)cc4)n3)cc2)cc1,-61.9% (active),-70.9% (active),–,-90.5% (active),-95.9% (active),107%,-7.9% (active),-35.3% (active),-37.1% (active),-99.6% (active)
O=[N+]([O-])c1cccc(CN(Cc2cccc([N+](=O)[O-])c2O)c2ccccc2)c1O,84.7%,77.3%,–,39.6%,89.7%,65.5%,67.8%,64.6%,55.8%,74.6%
N#Cc1ccc(C2C3=C(CCCC3=O)OC3=C2C(=O)c2ccccc2C3=O)cc1 (stereo not drawn),43.7%,63.1%,–,85.8%,99.7%,109%,15.8%,-6.58% (active),–,66.7%
COc1cc(C(=O)Nc2cc(O)c(C/C=C(\C)CCC=C(C)C)c(O)c2)cc2c1O[C@]1(C)CC[C@@H](O)C(C)(C)[C@H]1C2,5.69% (active),31.7%,–,-31.9% (active),40.9%,-25.7% (active),7.08% (active),-2.24% (active),1.41% (active),18.5%
Cc1c(Cl)cccc1NC(=O)c1sc2nc3c(cc2c1N)CN(Cc1ccccc1)CC3,31.4%,55.5%,–,58%,75%,36.6%,14.5%,22.9%,16.9%,56.4%
Cc1nccc2c3ccc(OCc4cn(-c5ccc(Cl)cc5)nn4)cc3n(CC(C)C)c12,20.7%,40.8%,–,12.4%,13.7%,22.6%,18%,-11.1% (active),-14.8% (active),34.8%
COc1ccc([C@H]2[C@@H](F)C(=O)N2c2cc(OC)c(OC)c(OC)c2)cc1F,58.8%,72.2%,–,43.2%,64.4%,-5.5% (active),13.2%,19.7%,13.3%,32.7%
